Laboratory results: PubChem BioAssay (NCATS)
“And” between values parts separate entries of the source, which are not always exact repeats. Identical values can stand only once. Records with an inconclusive call do not appear. A number with no mark means an inactive call. The source made the active and inactive calls. The call rests on the fitted dose curve; in most records, active means well fitted cell-killing curve with a large enough effect; inconclusive means small, poorly fitted or top-dose-only effect; inactive means no such curve, though single readings can be large or run the other way.

Assay: qHTS of pediatric cancer cell lines to identify multiple opportunities for drug repurposing: Primary screen for NB-EBc1 cells (AID 1347095)
Settings: NB-EBc1 neuroblastoma viability, CellTiter-Glo luminescence, 48 h; series mostly up to 46 µM; activity change, negative = cytotoxic: at the top concentration
Description: Drug repurposing or repositioning has been offered as a strategy for drug development in oncology programs. This approach has special potential for childhood cancers and other rare or orphan diseases, where the expected return on new drug development has been a disincentive to pharmaceuticals. […] In this project we exploit the poly-pharmacology of drugs to discover new indications via phenotypic screening of a panel of 19 well-characterized cell lines derived from solid tumors seen in children and adolescents. The goal is to identify approved drugs with previously unrecognized anticancer properties that has the potential to reveal new mechanisms and biological processes involved in carcinogenesis or drug resistance. We employed a titration-based paradigm (quantitative high-throughput screening or qHTS), where all compounds were tested at multiple concentrations for their effect on cell viability. Concentration-response curves (CRCs) were derived directly from the primary screen, and both potency and efficacy values were used to identify compounds with robust bioactivity profiles. We screened the NIH Chemical Genomics Center (NCGC) Pharmaceutical Collection (NPC) and Mechanism Interrogation Plate (MIPE) small molecule collections of approved and investigational compounds against these cell lines; and measured metabolically active cells after 48 hours of compound treatment as a proxy for cell viability. […] Assay Submitter: Nathalia J. Martinez, National Center for Advancing Translational Sciences, National Institutes of Health, Rockville, MD, USA; email: natalia.martinez@nih.gov Shen, M et al. Quantitative high-throughput phenotypic screening of pediatric cancer cell lines identifies multiple opportunities for drug repurposing. Oncotarget 2017 Dec 19;9(4):4758-4772. PMID 29435139.
The cells were obtained from University of North Carolina (UNC), Pediatric Preclinical Testing Program (PPT), and Coriell Institute (CI). qHTS cell viability assay: Cells were assayed in growth media at a density of 500-1,000 cells/well. Five microliters of cells were dispensed into 1,536-well, white, solid-bottom, TC-treated plates (Greiner Bio One) using a multidrop dispenser and incubated at 37 degrees C, 5% CO2, under a humidified atmosphere for 5 hours. Twenty-three nanoliters of compounds and controls (neutral control DMSO or positive control bortezomib at final concentration of 2.3 µM) were subsequently transferred by Kalypsys pintool. For primary screens, the MIPE collection was tested at 11-point dilutions (final concentrations range from 0.78 nM to 46 µM) and the NPC collection at 8-point dilutions (final concentrations range from 0.59 nM to 46 µM). Compounds tested in follow-up screens were assayed at 11-point dilutions. Cells were incubated for 48 hours, followed by addition of 3 µL of CellTiter-Glo (Promega). After a 15 min incubation at room temperature, samples were analyzed for luminescence intensity using a ViewLux High-throughput CCD imager equipped with clear filters.
Potency means the concentration at half of the fitted maximal effect.

| Structure (SMILES) | activity change, negative = cytotoxic | Potency |
| --- | --- | --- |
| O=c1oc2cc(O)ccc2s1 | 9.67% |  |
| CCC(C)(Oc1ccc(C2(c3ccc(OC(C)(CC)C(=O)O)cc3)CCCCC2)cc1)C(=O)O (stereo not given) | 11.8% |  |
| CCc1nc(N)nc(N)c1-c1ccc(Cl)cc1 |  | 2.66 µM (active) and 5.26 µM (active) |
| C[C@@H](c1ncncc1F)[C@](O)(Cn1cncn1)c1ccc(F)cc1F | -16.2% |  |
| CC1Cc2ccccc2N1NC(=O)c1ccc(Cl)c(S(N)(=O)=O)c1 (stereo not given) |  | inactive |
| CCCCN(CCCC)CCC(O)c1cc2c(Cl)cc(Cl)cc2c2cc(C(F)(F)F)ccc12 (stereo not given) |  | inactive |
| Cc1nc(Nc2ncc(C(=O)Nc3c(C)cccc3Cl)s2)cc(N2CCN(CCO)CC2)n1 | -11% |  |
| O=C1CCc2ccc(OCCCCN3CCN(c4cccc(Cl)c4Cl)CC3)cc2N1 | -3.54% |  |
| COC(=O)N[C@H](C(=O)N[C@@H](Cc1ccccc1)[C@@H](O)CN(Cc1ccc(-c2ccccn2)cc1)NC(=O)[C@@H](NC(=O)OC)C(C)(C)C)C(C)(C)C | -5.63% |  |
| COc1cc(C(C)=O)ccc1OCCCN1CCC(c2noc3cc(F)ccc23)CC1 |  | inactive |
| C[Se]CCC(N)C(=O)O (stereo not given) | 0.445% [at 92.7 µM] |  |
| Cc1cccc(-c2[nH]ncc2-c2ccc3ncccc3n2)n1 | 13.2% |  |
| CC[C@]1(O)C[C@H]2CN(CCc3c([nH]c4ccccc34)[C@@](C(=O)OC)(c3cc4c(cc3OC)N(C=O)[C@H]3[C@@](O)(C(=O)OC)[C@H](OC(C)=O)[C@]5(CC)C=CCN6CC[C@]43[C@@H]65)C2)C1 |  | 9.3 nM (active) and 237 nM (active) |
| O=C1c2ccccc2-c2n[nH]c3cccc1c23 |  | 1.05 µM (active) |
| NC(=O)Cc1cccc(C(=O)c2ccccc2)c1N |  | inactive |
| CN1CCC(=C2c3ccccc3CCc3sccc32)CC1 |  | inactive |
| CNC[C@@H](O)[C@@H](O)[C@H](O)[C@H](O)CO | 17.1% |  |
| CCOC(=O)C(C)Oc1cccc2c(=O)n(CC(=O)Nc3ccc4c(c3)OCCO4)ccc12 (stereo not given) | 15.5% |  |
| CCCS(=O)c1ccc2nc(NC(=O)OC)[nH]c2c1 (stereo not given) |  | 10.5 µM (active) |
| CCOC(=O)C1=C(O)C(=O)N(Cc2ccccc2)C1 | 13.2% |  |

| Structure (SMILES) | activity change, negative = cytotoxic | Potency |
| --- | --- | --- |
| S=c1nc[nH]c2nc[nH]c12 |  | 531 nM (active) and 1.66 µM (active) |
| CN(C)CCCC1(c2ccc(F)cc2)OCc2cc(C#N)ccc21 (stereo not given) | -9.29% |  |
| Cc1cccc(CN2CCN(C(c3ccccc3)c3ccc(Cl)cc3)CC2)c1 (stereo not given) |  | 18.7 µM (active) |
| CCN(CC)CCOc1ccc(Nc2ncc3cc(-c4c(Cl)cccc4Cl)c(=O)n(C)c3n2)cc1 |  | 1.48 µM (active) |
| CN(C)CCc1c[nH]c2ccc(Cn3cncn3)cc12 | -2.74% |  |
| Clc1ccc2c(N3CCN(CCCN4CCN(c5ccnc6cc(Cl)ccc56)CC4)CC3)ccnc2c1 | 23.5% [at 16.1 µM] |  |
| C[C@]12CCC(=O)C=C1CC[C@@H]1[C@H]2[C@@H](O)C[C@@]2(C)[C@H]1CC[C@]2(O)C(=O)CO | 16.7% |  |
| NCCCCNCCCN | 8.81% |  |
| NC(=NCc1ccccc1)NC(=O)c1nc(Cl)c(N)nc1N | 0.886% |  |
| CC(S)C(=O)NCC(=O)O (stereo not given) |  | inactive |
| Nc1ccn([C@@H]2O[C@H](CO)[C@@H](O)C2O)c(=O)n1 (stereo not given in full) | 35.1% |  |
| CCN(CC)C(=S)SSC(=S)N(CC)CC |  | 11.8 nM (active) and 31.3 µM (active) |
| O=C(O)c1cccc(-c2noc(-c3ccccc3F)n2)c1 | -9.93% |  |
| CCOC(=O)C1=C[C@@H](OC(CC)CC)[C@H](NC(C)=O)[C@@H](N)C1 | 0.104% |  |
| COc1cc2c(N3CCN(C(=O)Nc4ccc(OC(C)C)cc4)CC3)ncnc2cc1OCCCN1CCCCC1 |  | inactive |
| O=C(NCCO[N+](=O)[O-])c1cccnc1 |  | inactive |
| N[C@@H](Cc1cc(I)c(Oc2cc(I)c(O)c(I)c2)c(I)c1)C(=O)O |  | inactive |
| O=C(O)c1cccnc1Nc1cccc(C(F)(F)F)c1 | -8.13% |  |
| C[C@@H](N)C1CCC(C(=O)Nc2ccncc2)CC1 (stereo not given in full) | 5.27% |  |
| O=C(CS(=O)Cc1ccco1)NCC=CCOc1cc(CN2CCCCC2)ccn1 (stereo not given) | 10.7% |  |
